Measured values published in PubChem BioAssay AID720567 (Broad Institute, 2013).
Measured potencies and affinities stand elsewhere. Active and inactive are the calls of the source. How the calls were made is not given here.

Assay: HEK293 cell cytotoxicity, dose response, cytotoxicity control, dry powder samples (AID 720567)
Settings: plate reader; series mostly up to 15 µM; activity change, negative = cytotoxicity: at the top concentration

Structure (SMILES)	activity change, negative = cytotoxicity
COc1ccc(CSc2nnc(-c3ccccc3)o2)cc1	49.6% (inactive)
CC(=O)N[C@H]1[C@@H](O[C@@H]2OC(C[C@@H](O)C3O[C@@H](n4ccc(=O)[nH]c4=O)[C@H](O)[C@@H]3O)[C@H](O)[C@H](O)[C@H]2NC(=O)/C=C/CCCCCCCCCCC(C)C)O[C@H](CO)[C@@H](O)[C@@H]1O (stereo partly drawn)	67.2% [at 3.8 µM] (inactive)
c1ccc(CSc2nnc(-c3ccccc3)o2)cc1	9.89% (inactive)
